In the supplement of paper PMC7156485:
± gives the standard deviation of the averaged measurements.

Assays:
Conditions in all cases: concentration: 10 µM; 24 h
HCC1569 [1] = experiment: cell number relative to DMSO (% of DMSO); higher = more cells (less growth inhibition / toxicity)
In short: (§1)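 In 384-well plates holding 800 HCC1569 or TDF cells per well in RPMI with 10% FBS, compounds were tested at 10 µM for 24 h at 37 °C in triplicate. Fixation used 3.7% formaldehyde. Staining used a rabbit anti-H1.0 antibody with an AlexaFluor 647 secondary, plus DAPI. Each value, H1.0 nuclear intensity or cell number, is a median of replicates shown as percent of the plate control, and HCC1569 values were smoothed for positional effects.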

TDF [2] = experiment: as above
In short: as §1

TDF [3] = experiment: H1.0 immunofluorescence intensity relative to DMSO (% of DMSO); higher = stronger H1.0 induction, active = 120 or more
In short: as §1

HCC1569 [4] = experiment: H1.0 immunofluorescence intensity relative to DMSO (% of DMSO); higher = stronger H1.0 induction, active = 140 or more
In short: as §1
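Wherever H1.0 immunofluorescence intensity relative to DMSO is given: TDF is a line of transformed human dermal fibroblasts of mesenchymal origin.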
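Wherever cell number relative to DMSO is given: TDF denotes transformed human dermal fibroblasts of mesenchymal origin.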

| Structure (SMILES) | cell number (HCC1569 [1]) | cell number (TDF [2]) | H1.0 immunofluorescence intensity (TDF [3]) | H1.0 immunofluorescence intensity (HCC1569 [4]) |
| --- | --- | --- | --- | --- |
| COc1ccc(CNC(=O)Nc2ncc([N+](=O)[O-])s2)cc1 [GSK-3b Inhibitor VIII] | 91 | 106 | 96.6 (inactive) | 128 (inactive) |
| C[N+](C)(C)CCCCCC[N+](C)(C)C.[Cl-].[Cl-] [Hexamethonium dichloride] | 98 | 99.9 | 95.6 (inactive) | 87.7 (inactive) |
| O=c1cc(-c2ccc(O)cc2)oc2c(C3OC(CO)C(O)C(O)C3O)c(O)cc(O)c12 (configuration not stated) [Vitexin] | 101 | 100 | 99.5 (inactive) | 85.1 (inactive) |
| CC12CCC(=O)C=C1CCC1C2C(O)CC2(C)C1CCC2(O)C(=O)COC(=O)CCC(=O)[O-].[Na+] (configuration not stated) [Hydrocortisone 21-hemisuccinate sodium] | 99.5 | 99.5 | 82.6 (inactive) | 125 (inactive) |
| CC(N)(Cc1ccc(O)c(O)c1)C(=O)O [L-alpha-Methyl DOPA] | 96.4 | 98.5 | 91.3 (inactive) | 86.8 (inactive) |
| COc1cc2ncnc(Sc3nnc(C)s3)c2cc1OC | 63.3 | 67.7 | 108 (inactive) | 160 (active) |
| COc1cc(NS(C)(=O)=O)ccc1Nc1c2ccccc2nc2ccccc12.Cl [Amsacrine hydrochloride] | 67.8 | 32.3 | 152 (active) | 113 (inactive) |
| N#CC(=Cc1ccc(O)cc1)C(N)=C(C#N)C#N [Tyrphostin AG 112] | 101 | 109 | 95.7 (inactive) | 81 (inactive) |
| CCCCCC(O)C=CC=CCC=CCC=CCCCC(=O)O (configuration not stated) | 103 | 100 | 96.7 (inactive) | 99.7 (inactive) |
| CCCCN1CC(O)C(O)C(O)C1CO (configuration not stated) [Miglustat] | 100 | 95.6 | 97.2 (inactive) | 114 (inactive) |
| CC(C)(CN1C(=O)C(Cl)=C(Cl)C1=O)CN1C(=O)C(Cl)=C(Cl)C1=O | 86.4 | 101 | 89.8 (inactive) | 124 (inactive) |
| C[C@H](CCC(=O)O)[C@H]1CC[C@H]2[C@@H]3C[C@H](O)[C@@H]4C[C@H](O)CC[C@]4(C)[C@H]3CC[C@]12C [(3alpha,5beta,6alpha)-3,6-dihydroxycholan-24-oic acid] | 101 | 98.6 | 97.3 (inactive) | 106 (inactive) |
| CCc1c(CC(N)=O)c2cc(OCCCP(=O)(O)O)ccc2n1Cc1ccccc1 | 101 | 104 | 96 (inactive) | 101 (inactive) |
| CCCCCC(=O)C=CC=CCC=CCC=CCCCC(=O)O [15-Ketoeicosatetraenoic acid] | 99.5 | 102 | 94 (inactive) | 86.9 (inactive) |
| Cc1oncc1C(=O)Nc1ccc(C(F)(F)F)cc1 [Leflunomide] | 103 ± 3.5 | 107 ± 3.5 | 97.1 (inactive) | 101 (inactive) |
| COc1cc(C=Cc2ccccc2)oc(=O)c1 [5,6-Dehydrokawain] | 104 | 97.5 | 99 (inactive) | 92.6 (inactive) |
| O=C(OC1CC2CC3CC(C1)N2CC3=O)c1c[nH]c2ccccc12 (configuration not stated) [Dolasetron] | 99.1 | 84.3 | 102 (inactive) | 105 (inactive) |
| COc1ccccc1OCC(O)CN1CCN(CC(=O)Nc2c(C)cccc2C)CC1.Cl.Cl (configuration not stated) [Ranolazine dihydrochloride] | 104 | 107 | 97.9 (inactive) | 99.9 (inactive) |
| COC1C(N(C)C(=O)c2ccccc2)CC2OC1(C)n1c3ccccc3c3c4c(c5c6ccccc6n2c5c31)C(=O)NC4 (configuration not stated) [Staurosporine, N-benzoyl-] | 66 | 53.5 | 82.4 (inactive) | 108 (inactive) |
| Cc1cc2ncc(-c3ccccc3)nc2cc1C | 100 | 97.9 | 96 (inactive) | 112 (inactive) |
| Cl.Clc1ccc2nsnc2c1NC1=NCCN1 [Tizanidine.HCl] | 118 | 116 | 104 (inactive) | 83.4 (inactive) |
| CCn1c(=O)c2[nH]c(-c3ccccc3)nc2n(CC)c1=O [1,3-Diethyl-8-phenylxanthine] | 98.9 | 103 | 90.7 (inactive) | 87.1 (inactive) |
| Cc1nc2n(c(=O)c1CCN1CCC(c3noc4cc(F)ccc34)CC1)CCCC2 [Risperidone] | 100 ± 3 | 99.6 ± 4 | 93.1 (inactive) | 107 (inactive) |
